Sampled rows, rich in hits. Any-hit rate of the full collection: about 2.9%.
LMP1 NFkB inh – inhibitors of Epstein-Barr LMP1-induced NF-kappaB reporter. 350,000 tested, 0.69% active. LMP1-induced NF-kappaB luciferase reporter cells, luminescence. inhibition, % at 12.5 µM. AID 504558; in the data active means inhibition above about 41%; inconclusive means no clear call, values can overlap the other calls;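 further: 0% = neutral control wells and 100% = reference inhibitor control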
Peg3 prom inh – inhibitors of Peg3 promoter | HeLa PEG-Prom luciferase reporter, luminescence, overnight | inhibition, % at 20 µM | 360,000 tested, 1.7% active | AID 588405;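 active means inhibition of at least 50% at 20 µM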
KKLEB cytotox – reduces viability of KKLEB cystic fibrosis airway cells. KKLEB CF airway cells viability, ATPlite luminescence, overnight; hits give low values; cells stimulated with P. aeruginosa culture filtrate. 360,000 tested, 0.36% active. activity change (cytotoxicity), % at 5 µM;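 active means corrected activity change at or below -50% at 5 µM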
CF NFkB block – cystic fibrosis NF-kB activation inhibition | AID 588850 | KKLEB NF-kB-GFP reporter, PAF-induced, GFP fluorescence overnight | inhibition, % at 5 µM | 360,000 tested, 0.86% active;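 active means at least 50% inhibition at 5 µM, scaled per plate between neutral and stimulator controls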;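 further: PAF is a Pseudomonas aeruginosa culture filtrate used as stimulus; plate controls were PAF-stimulated DMSO wells for no effect and unstimulated DMSO wells for full effect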
TRPM1 prom inh – reduces MITF-dependent TRPM1 promoter luciferase signal. SK-MEL-5 TRPM1 promoter luciferase, 24 h. inhibition, % at 12.5 µM. 330,000 tested, 0.83% active;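 active means mean inhibition across replicates of 60% or more, whatever share of single replicates reaches that level; inconclusive means some that reach 60%, reason not given; inactive means mean inhibition across replicates below 60%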
Shn3 3UTR inh – Schnurri-3 reporter inhibition in Clone20 osteoblasts; Clone20 osteoblast Shn3 3'UTR firefly luciferase, 24 h; inhibition, % at 12.5 µM; AID 588674; 360,000 tested, 0.52% active;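 active means mean inhibition of at least 75% with every replicate also reaching 75%; inconclusive means mean inhibition at least 75% but some replicate below; inactive means mean inhibition below 75%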;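 further: 0% = median of neutral control wells and 100% = pilot-screen positive control compound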
An asterisk follows results filed as active; ? = inconclusive; / = no result given.

SMILES	LMP1 NFkB inh	Peg3 prom inh	KKLEB cytotox	CF NFkB block	TRPM1 prom inh	Shn3 3UTR inh
O=C(Nc1ccc(Cl)c(Cl)c1)Nc1nnc(-c2ccncc2)s1	9.4	24.2	-56.3*	75.7*	2.0	13.3
Cc1ccc(OCC(O)Cn2c(=N)n(CCN3CCCCC3)c3ccccc32)cc1 (stereo not drawn)	-38.7	78.3*	-21.4	26.1	24.5	80.4
CN(Cc1ccccc1)c1ncnc2[nH]ncc12	-3.3	-13.8	-6.6	21.3	-0.9	-0.8
COc1ccc(OCC(O)Cn2c(=N)n(CCN3CCCCC3)c3ccccc32)cc1 (stereo not drawn)	-13.8	15.6	-11.9	6.6	-14.3	56.3
CCN(CC(=O)Nc1ccc2c(c1)OCCO2)C(=O)COc1ccc(C(C)=O)cc1	-1.5	-0.8	10.5	-17.5	/	-0.4
Oc1ccccc1-n1c(-c2ccccc2)ccc1-c1ccccc1	-2.0	57.4*	-37.2	37.5	5.1	7.5
O=C(OCC(=O)N1CCOCC1)c1cncc(Br)c1	6.7	5.5	12.3	-2.8	/	-15.7
COc1ccc2[nH]c3c(N4CCN(Cc5ccc6c(c5)OCO6)CC4)ncnc3c2c1	20.1	54.8*	-13.8	1.8	5.3	60.0
NC(c1csc(Nc2nncc3ccccc23)n1)C1CCCCC1 (stereo not drawn)	/	113.0*	-21.2	7.6	/	12.5
CC1CC2C(C(O)CC3(C)C2CCC3(O)C(=O)CO)C2(C)C=CC(=O)C=C12 (stereo not drawn)	10.0	-21.7	11.1	76.0*	-9.5	-3.7
FC(F)(F)c1nnc2c(Sc3ccccc3)nc3ccc(Cl)cc3n12	-70.4	62.4*	-89.6*	96.1*	81.9*	5.0
N#C/C(=N\Nc1ccc(S(=O)(=O)N2CCc3ccccc32)cc1)C(N)=S	4.6	43.2	-9.1	58.2*	16.6	20.4
Cc1ccccc1Oc1ccc2c(c1)[C@@H]1C[C@H](N(C)C(=O)NC3CCCCC3)[C@H]([C@H](C)O)C(=O)N1CC2	9.5	-1.4	-0.2	12.8	10.2	14.3
O=C1CSCc2nc3ccccc3n21	-6.7	-9.3	-3.4	-2.5	5.1	-9.6
COc1ccc(NC(=O)COc2ccc(Br)cc2)c(OC)c1	3.0	-71.8	6.2	13.4	-20.5	-9.5
CC(=O)C1(O)CCC2C3CC(C)C4=CC(=O)C=CC4(C)C3(F)C(O)CC21C (stereo not drawn)	1.3	-6.8	36.1	70.9*	-5.7	-3.2
CC(=O)Nc1cc(-c2ccsc2)cn2c(-c3ccc(F)cc3)cnc12	/	33.0	-24.1	-2.2	/	13.0
COc1ccccc1-c1cc(C(F)(F)F)nc(S(=O)(=O)CCCC(=O)N2CCOCC2)n1	-19.1	103.0*	-78.9*	89.5*	80.2*	83.1
COc1ccc(-c2cc(C(F)(F)F)nc(S(=O)(=O)CCCC(=O)Nc3cccc(O)c3)n2)cc1OC	/	96.0*	-79.7*	85.8*	/	-3.2
N#CC(c1ccc(Cl)cc1)c1ccc2c(C(F)(F)F)cc(C(F)(F)F)nc2n1 (stereo not drawn)	52.3*	51.6*	-74.5*	67.2*	78.7*	88.7*
NS(=O)(=O)c1ccc(CCNC(=O)CSc2nc3c(sc(=S)n3-c3ccccc3)c(=O)[nH]2)cc1	5.6	2.6	10.7	-42.0	/	-18.7
CCCc1cnc(Nc2nc(C(N)Cc3ccc(OC)cc3)cs2)nc1 (stereo not drawn)	/	99.7*	-18.4	10.1	/	11.8
Cn1cccc1C(=O)NNC(=O)COc1ccc(C#N)cc1	-1.8	74.1*	0.3	12.3	-0.7	-2.1
CC(C)CNc1ncnc2c1ncn2[C@H]1CN(Cc2cccs2)C[C@@H](CO)O1	/	7.1	-7.1	3.4	/	-5.0
COCCNC(=O)c1cccc(Nc2nc(-c3ccccc3)c3cc(Cl)ccc3n2)c1	18.2	53.4*	-5.3	5.1	19.6	0.4
SMILES	LMP1 NFkB inh	Peg3 prom inh	KKLEB cytotox	CF NFkB block	TRPM1 prom inh	Shn3 3UTR inh
CCCCS(=O)(=O)/C=C\C=C/S(=O)(=O)CCCC	92.1*	102.0*	-70.8*	83.9*	104.0*	96.1*
CCCn1c(=N)n(CC(O)COc2ccc(C)cc2)c2ccccc21 (stereo not drawn)	-5.3	2.4	-24.0	14.5	-8.5	24.6
CCC(O)(c1ccc(OC)cc1)C(CN1CCOCC1)c1ccccc1 (stereo not drawn)	9.6	14.1	-0.9	-3.9	3.1	8.4
C[C@@H]1CN([C@H](C)CO)C(=O)c2cc(Br)cnc2O[C@@H]1CN(C)C(=O)c1ccccc1	-2.9	6.1	2.0	14.6	/	-11.2
COc1ccc2nc(NC(=O)c3cc(C)oc3C)sc2c1	-21.0	-264.9	-6.9	-5.4	-93.4	-111.0
COc1cccc(N2CCN(c3ncnc4c3cnn4-c3ccc(C)cc3C)CC2)c1	39.8	101.8*	-82.9*	80.3*	67.6*	90.9*
O=C(Nc1ncnc2c1ncn2[C@@H]1O[C@H](/C=C/C(=O)N2CCN(c3ccc(F)cc3)CC2)[C@@H](O)[C@H]1O)c1ccccc1	/	-9.0	16.1	3.6	/	-7.2
COCCCN(Cc1cc(OC)c(OC)c(OC)c1)C(=S)Nc1cccc(Cl)c1	5.3	13.2	6.3	7.8	/	81.8*
Cc1sc2ncnc(N/N=C/c3cccc(O)c3)c2c1C	4.4	-236.9	-3.4	-2.2	-74.6	-35.2
O=c1[nH]cc(S(=O)(=O)N2CCN(c3ccc(F)cc3)CC2)c(=O)[nH]1	0.7	3.0	0.6	-14.6	/	-10.1
Cc1cc(C[n+]2cc(Cl)ccc2N)c2ncccc2c1	7.1	5.3	-8.4	-4.7	-5.8	63.7
O=C(CCN1C(=O)c2ccccc2C1=O)c1ccccc1	2.8	-78.7	-9.4	-5.0	/	-30.8
N#CCc1ccc(-c2cccc3nccn23)cc1	/	3.5	9.8	-34.6	/	5.7
CCCCn1c(N)c(-c2nc3ccccc3s2)c2c([N+](=O)[O-])nn(CC)c(=O)c21	-1.5	19.6	-54.9*	44.9	-5.3	0.3
O=[N+]([O-])c1ccccc1Nc1c2ccccc2nc2ccccc12	11.9	16.2	-14.1	-14.1	4.6	42.2
COc1ccccc1NC(=O)Nc1nc(C(N)Cc2ccc(C(F)(F)F)cc2)cs1 (stereo not drawn)	/	96.2*	-2.0	13.8	/	81.9*
Cc1[nH]n(-c2ccccc2)c(=O)c1N=Nc1c(O)cc(S(=O)(=O)N(C)C)c2ccccc12	22.7	61.7*	-7.6	5.2	57.8	80.3
O=C1NC(=O)c2c(Br)c(Br)c(Br)c(Br)c21	-10.8	21.3	5.4	-9.8	-4.2	5.5
COc1ccc(-c2oc3ncnc(NCCN4CCOCC4)c3c2-c2ccc(OC)cc2)cc1	47.7*	51.0*	-31.4	35.7	1.0	66.4
O=C(COC(=O)c1cc([N+](=O)[O-])ccc1N1CCOCC1)NCc1ccccc1	-1.9	3.1	14.4	-19.9	/	-26.2
CN(C)CCN1CCN(C2CN(Cc3ccc(F)cc3)S(=O)(=O)C2)CC1 (stereo not drawn)	/	-4.7	12.8	-19.3	/	16.0
